Structures are written as SMILES. Counter-ions that a name gives are not always drawn.

For this assay, the system named is Staphylococcus aureus Sa2 (MRSA, cystic fibrosis isolate). The experiment in a line: growth reduction vs untreated control (viable cell count); higher = stronger antibacterial activity; extreme values may be limits of the assay. The note with it: 0.1 mM; 24 h. The procedure: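 Single-dose screen of the MedChem Express Drug Repurposing Library (0.1 mM, 1% DMSO) against planktonic MRSA S. aureus Sa2 (CF isolate) in TSB in 96-well plates, 37 °C aerobic, 24 h. Assays were run in triplicate and repeated twice.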
With `C=CC(=O)Nc1cc(Nc2nccc(-c3cn(C4CC4)c4ccccc34)n2)c(OC)cc1N(C)CCN(C)C` [Almonertinib], the growth reduction was 100%.

`COc1cc(C(=O)O)ccc1NC(=O)[C@@H]1N[C@@H](CC(C)(C)C)[C@](C#N)(c2ccc(Cl)cc2F)[C@H]1c1cccc(Cl)c1F` [Idasanutlin] had a growth reduction of 100%.

`O=C(O)Cc1ccc(Cc2cc(-c3cccc(Cl)c3)nc(C(F)(F)F)c2)cc1` had a growth reduction of 100%.

`Cc1ccc(-n2[nH]c(C)c(N=Nc3cccc(-c4cccc(C(=O)O)c4)c3O)c2=O)cc1C` [Eltrombopag (Olamine)] displayed a growth reduction of 100%.

For the compound `O=C(O)c1ccc2nc(-c3cc(Cl)cc(Cl)c3)oc2c1` [Tafamidis], the growth reduction is 100%.

On to `Cc1c(CN(C)C(=O)/C=C/c2cnc3c(c2)CCC(=O)N3)oc2ccccc12`, for which the growth reduction was determined as 100%.

Compound `O=c1[nH]c(=O)n([C@H]2C[C@H](O)[C@@H](CO)O2)cc1/C=C/Br` [Brivudine] showed a growth reduction of 100%.

With `CNC(=O)c1ccc(Nc2ncc(C(F)(F)F)c(NCc3nccnc3N(C)S(C)(=O)=O)n2)cc1` [Defactinib], the growth reduction amounted to 95%.

Regarding `COC1=C(OC)C(=O)C(CCCCCCCCCC[P+](c2ccccc2)(c2ccccc2)c2ccccc2)=C(C)C1=O` [Mitoquinone (mesylate)], the growth reduction came out at 100%.

On to `Cc1nc2sccn2c(=O)c1CCN1CCC(=C(c2ccc(F)cc2)c2ccc(F)cc2)CC1` [Ritanserin], for which the growth reduction was 100%.

With `C[C@@H](O[C@H]1OCCN(Cc2n[nH]c(=O)[nH]2)[C@H]1c1ccc(F)cc1)c1cc(C(F)(F)F)cc(C(F)(F)F)c1` [Aprepitant], the growth reduction amounted to 100%.

As for `COc1cccc2c1C(=O)c1c(O)c3c(c(O)c1C2=O)C[C@@](O)(C(=O)CO)C[C@@H]3O[C@H]1C[C@H](N)[C@H](O)[C@H](C)O1` [Doxorubicin (hydrochloride)], the growth reduction is 100%.

For `CCCCCc1ccc(C=CC(=O)Nc2ccccc2C(=O)O)cc1` [N-(p-amylcinnamoyl) Anthranilic Acid], the growth reduction worked out at 100%.

`CC(C)(C)c1cc(-c2cc(-c3ccc(C(=O)O)cc3)ccc2OCCO)ccc1N1CCCC1` [Trifarotene] registered a growth reduction of 100%.

As to `Clc1ccc(Nc2nnc(Cc3ccncc3)c3ccccc23)cc1` [Vatalanib (dihydrochloride)], the growth reduction came out at 100%.

Regarding `CCCCCCCCCCCCCCCC[N+](C)(C)CCN(Cc1ccc(OC)cc1)c1ncccn1` [Thonzonium (bromide)], the growth reduction amounted to 100%.

The compound `C=CC[C@@H]1/C=C(\C)C[C@H](C)C[C@H](OC)[C@H]2O[C@@](O)(C(=O)C(=O)N3CCCC[C@H]3C(=O)O[C@H](/C(C)=C/[C@@H]3CC[C@@H](O)[C@H](OC)C3)[C@H](C)[C@@H](O)CC1=O)[C@H](C)C[C@@H]2OC` [Tacrolimus (monohydrate)] showed a growth reduction of 100%.

In turn, `O/N=c1\cc(-c2cc3sccc3cn2)oc2ccc(CCCN3CCOCC3)cc12` [Foliglurax (monohydrochloride)] registered a growth reduction of 100%.

For the compound `C=C1C[C@H]2[C@@H]3CCC4=CC(=O)CC[C@@H]4[C@H]3CC[C@]2(C)[C@@]1(OC(C)=O)C(C)=O` [Nestoron], the growth reduction was found to be 98%.

Turning to `NC(=O)N1c2ccccc2C[C@H](O)c2ccccc21` [Eslicarbazepine], the growth reduction worked out at 94%.

In turn, `CCN1CCN(c2ccc(Nc3cc(N(C)C(=O)Nc4c(Cl)c(OC)cc(OC)c4Cl)ncn3)cc2)CC1` [Infigratinib] had a growth reduction of 100%.

For `CN1CCN(c2ccc3nc(-c4c(N)c5c(F)cccc5[nH]c4=O)[nH]c3c2)CC1` [Dovitinib (lactate)], the growth reduction is 99%.

The compound `Cn1cc(-c2ccncc2)c(-c2ccc(OCc3ccc4ccccc4n3)cc2)n1` [Mardepodect] returned a growth reduction of 93%.

For the compound `CN1CCN(c2ccc(C(=O)Nc3n[nH]c4ccc(Cc5cc(F)cc(F)c5)cc34)c(NC3CCOCC3)c2)CC1` [Entrectinib], the growth reduction was determined as 96%.

Compound `CCCCCOc1ccccc1/C(=C\SC)n1ccnc1` [Neticonazole (hydrochloride)] gave a growth reduction of 100%.

`C=CC(=O)Nc1cc(Nc2nccc(-c3cn(C)c4ccccc34)n2)c(OC)cc1N(C)CCN(C)C` [Osimertinib (dimesylate)]: the growth reduction was determined as 100%.

`Nc1ccn([C@@H]2O[C@H](CO)[C@@H](O)C2(F)F)c(=O)n1` [Gemcitabine (hydrochloride)] came in with a growth reduction of 100%.

In turn, `CC1(S(=O)(=O)O)CC(=O)c2ccccc2C1=O` (stereo not drawn) [Menadione bisulfite (sodium)] yielded a growth reduction of 100%.

`COc1cc([C@H]2C(C#N)=C(N)Oc3c2ccc(N)c3N)cc(Br)c1OC` [Crolibulin]: the growth reduction came out at 100%.

`CC(OC(=O)NCC1(CC(=O)O)CCCCC1)OC(=O)C(C)C` (stereo not drawn) [Gabapentin enacarbil] gave a growth reduction of 93%.

As for `Clc1ccc(CSC(Cn2ccnc2)c2ccc(Cl)cc2Cl)cc1` (stereo not drawn) [Sulconazole (nitrate)], the growth reduction came to 100%.

Turning to `Clc1ccccc1C(c1ccccc1)(c1ccccc1)n1ccnc1` [Clotrimazole], the growth reduction was 100%.

Regarding `Cc1cn(-c2cc(NC(=O)c3ccc(C)c(Nc4nccc(-c5cccnc5)n4)c3)cc(C(F)(F)F)c2)cn1` [Nilotinib], the growth reduction is 92%.

For `Cc1cc(-c2nc(CN3CCNCC3)no2)cc2c1C(=O)N(Cc1ccc(OC(F)(F)F)cc1)C2`, the growth reduction stood at 100%.

In turn, `O=c1[nH]c(=O)n([C@H]2C[C@H](O)[C@@H](CO)O2)cc1F` [Floxuridine] had a growth reduction of 100%.

In the case of `Clc1ccc(COC(Cn2ccnc2)c2ccc(Cl)cc2Cl)cc1` (stereo not drawn) [Econazole (nitrate)], the growth reduction worked out at 100%.

`CC(C)c1c(C(=O)Nc2ccccc2)c(-c2ccccc2)c(-c2ccc(F)cc2)n1CC[C@@H](O)C[C@@H](O)CC(=O)O` [Atorvastatin (hemicalcium salt)] yielded a growth reduction of 98%.

Regarding `CC(C)C[C@@H](C(=O)N[C@H](C(=O)OC1CCCC1)c1ccccc1)[C@H](O)C(=O)NO` [Tosedostat], the growth reduction was 100%.
